According to PubChem BioAssay (Tox21):
Unmarked numbers belong to inactive results. Records with an inconclusive call do not appear. Where a call stands in place of a potency, no number is given. Active and inactive are the calls of the source. The call rests on the fitted dose curve.

Legend:
[1] = molecular target: Acetylcholinesterase (Homo sapiens) (UniProt P22303); experiment: Acetylcholinesterase (AChE) small molecule antagonists: colormetric cell-based qHTS assay (AID 1347395); details: SH-SY5Y cells AChE activity, colorimetric (Ellman); series mostly up to 115 µM; further: nearly all actives have a fitted effect of over 30% in size
Procedure, shortened: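 Colorimetric read-out: DTNB detects thiocholine released when cellular AChE in SH-SY5Y cells hydrolyses acetylthiocholine. Cells attached overnight, received compound for 30 min at 37 C, then substrate mix for 90 min at 37 C.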

[2] = molecular target: Acetylcholinesterase (Homo sapiens) (UniProt P22303); experiment: Acetylcholinesterase (AChE) small molecule antagonists: enzyme-based qHTS assay (AID 1347397); details: Potency: AChE enzyme activity inhibition; outcome: AChE enzyme activity inhibition; series mostly up to 115 µM; further: nearly all actives have a fitted effect of over 55% in size
Procedure, shortened: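 Tox21 library chemicals are tested in qHTS format against recombinant human AChE. The enzyme, dispensed at 50 mU/mL, sits with compound for 30 min at room temperature. A DTNB–acetylthiocholine cocktail follows, and colour is read after 10 min.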

[3] = molecular target: Acetylcholinesterase (Homo sapiens) (UniProt P22303); experiment: Acetylcholinesterase (AChE) small molecule antagonists: fluorescence cell-based qHTS assay (AID 1347398); details: SH-SY5Y cells; Potency: AChE activity; outcome: AChE activity; series mostly up to 115 µM; further: nearly all actives have a fitted effect of over 50% in size
Procedure, shortened: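 Cellular AChE inhibition: SH-SY5Y cells treated with test chemical for 30 min at 37 C, then acetylthiocholine hydrolysis followed over 40 min at room temperature via thiocholine-reactive Thiolite Green fluorescence (490/520 nm).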

[4] = molecular target: Acetylcholinesterase (Homo sapiens) (UniProt P22303); experiment: Acetylcholinesterase (AChE) small molecule antagonists: enzyme-based qHTS assay with human liver microsomes (AID 1347399); details: Potency: qHTS inhibition; outcome: qHTS inhibition; series mostly up to 115 µM; further: nearly all actives have a fitted effect of over 60% in size
Procedure, shortened: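 Recombinant human AChE (50 mU/mL in the enzyme mix) and human liver microsomes (0.25 mg/mL final) were preincubated with compound and NADPH (0.25 mg/mL final) for 30 min at 37 C. Acetylthiocholine/DTNB was then added; thiocholine was read colorimetrically after 10 min at room temperature.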
Potency means the concentration at half of the fitted maximal effect.

Acetylcholinesterase (Homo sapiens), sequence (P22303 whole entry, looked up): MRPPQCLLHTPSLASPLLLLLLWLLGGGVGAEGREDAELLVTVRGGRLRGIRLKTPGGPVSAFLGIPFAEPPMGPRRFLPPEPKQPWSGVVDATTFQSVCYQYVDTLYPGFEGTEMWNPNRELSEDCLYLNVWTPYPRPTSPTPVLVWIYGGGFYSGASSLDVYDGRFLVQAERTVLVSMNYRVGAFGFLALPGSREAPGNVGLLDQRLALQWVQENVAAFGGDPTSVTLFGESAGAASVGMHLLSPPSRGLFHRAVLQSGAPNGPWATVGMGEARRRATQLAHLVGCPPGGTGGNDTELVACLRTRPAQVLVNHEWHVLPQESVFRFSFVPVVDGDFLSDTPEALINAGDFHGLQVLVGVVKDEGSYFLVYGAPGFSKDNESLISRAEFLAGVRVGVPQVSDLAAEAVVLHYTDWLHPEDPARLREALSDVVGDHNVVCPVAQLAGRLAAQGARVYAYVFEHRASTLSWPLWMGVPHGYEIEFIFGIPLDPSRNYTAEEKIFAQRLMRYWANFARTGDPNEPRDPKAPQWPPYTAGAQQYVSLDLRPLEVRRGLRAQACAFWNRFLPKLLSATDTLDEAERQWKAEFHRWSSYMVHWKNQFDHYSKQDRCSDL

SMILES | Potency [1] | Potency [2] | Potency [3] | Potency [4] | activity, negative = inhibition [1] | activity change, negative = inhibition [2] | activity change, negative = inhibition [3] | activity change, negative = inhibition [4]
CC(C)NCCCC1(C(N)=O)c2ccccc2-c2ccccc21 | inactive | inactive | inactive | inactive |  |  |  | 
CCOC(=O)/C=C/C(=O)OCC | inactive | inactive | inactive | inactive |  |  |  | 
C=CC(=C)CC/C=C(\C)CCC=C(C)C |  |  |  |  | -2.99% [at 23.6 µM] | 0.554% [at 23.6 µM] | -5.88% [at 23.8 µM] | -0.162% [at 23.6 µM]
CC(=O)c1ccc2c(c1)N(CCCN1CCC(CCO)CC1)c1ccccc1S2 | 38.9 µM (active) | inactive | 17.4 µM (active) | inactive |  |  |  | 
CNCCS(=O)(=O)O | inactive | inactive | inactive | inactive |  |  |  | 
CCN(CC)C(=O)N(CC)CC | inactive | inactive | inactive | inactive |  |  |  | 
O=C(O)C(O)[C@H](O)[C@@H](O)[C@H](O)[C@H](O)CO (stereo partly specified) | inactive | inactive | inactive | inactive |  |  |  | 
O=C(O)c1cccc(-c2noc(-c3ccccc3F)n2)c1 | inactive | inactive | inactive | inactive |  |  |  | 
CCC(C)C(=O)OCCc1ccccc1 (stereo unspecified) | inactive | inactive | inactive | inactive |  |  |  | 
CC(=N\O)/C(C)=N/O | inactive | inactive | inactive | inactive |  |  |  | 
O=C(O)/C=C/c1ccccc1 | inactive | inactive | inactive | inactive |  |  |  | 
C=Cc1ccc(C=C)cc1 | inactive | inactive | inactive | inactive |  |  |  | 
CCCC1CCC(=O)CC1 | inactive | inactive | inactive | inactive |  |  |  | 
CC/C=C\C/C=C\C/C=C\CCCCCCCC(=O)OC | inactive | inactive | inactive | inactive |  |  |  | 
Cc1cc(O)c(C(C)(C)C)cc1C(C)(C)C | inactive | inactive | inactive | inactive |  |  |  | 
O=C(OCc1ccccc1)C(=O)OCc1ccccc1 | inactive | inactive | inactive | inactive |  |  |  | 
C=CC(=O)OCC1CCCO1 (stereo unspecified) | inactive | inactive | inactive | inactive |  |  |  | 
C=C(C)C(=O)OCCOCC | inactive | inactive | inactive | inactive |  |  |  | 
O/N=C/C=N/O | inactive | inactive | inactive | inactive |  |  |  | 
Oc1cccc(O)c1O | inactive | inactive | inactive | inactive |  |  |  | 
CC(C(=O)O)c1ccc2c(c1)Cc1cccnc1O2 (stereo unspecified) | inactive | inactive | inactive | inactive |  |  |  | 
CC(C)COC(=O)CC(C(=O)OCC(C)C)S(=O)(=O)O (stereo unspecified) | inactive | inactive | inactive | inactive |  |  |  | 

SMILES | Potency [1] | Potency [2] | Potency [3] | Potency [4] | activity, negative = inhibition [1] | activity change, negative = inhibition [2] | activity change, negative = inhibition [3] | activity change, negative = inhibition [4]
CCCc1ccc(O)c(OC)c1 | inactive | inactive | inactive | inactive |  |  |  | 
COc1ccc(/C=C/C(=O)c2ccc(OC)cc2OC)cc1 | inactive | inactive | inactive | inactive |  |  |  | 
Nc1ccc(C(=O)O)c(O)c1 | inactive | inactive | inactive | inactive |  |  |  | 
CC(=O)NC(=O)c1ccccc1O | inactive | inactive | inactive | inactive |  |  |  | 
Nc1ccc(C(=O)OCCCOC(=O)c2ccc(N)cc2)cc1 | inactive | inactive | inactive | inactive |  |  |  | 
CCCCCCCCCCCCCCC[C@H](O)[C@@H](N)CO | inactive | inactive | inactive | inactive |  |  |  | 
C1=CCC(c2ccccc2)CC1 (stereo unspecified) | inactive | inactive | inactive | inactive |  |  |  | 
CC(=O)OCC(=O)[C@@]12OC(C)(C)O[C@@H]1C[C@H]1[C@@H]3C[C@H](F)C4=CC(=O)C=C[C@]4(C)[C@@]3(F)[C@@H](O)C[C@@]12C | inactive | inactive | inactive | inactive |  |  |  | 
CC1=CC(=O)CC(C)(C)C1=O | inactive | inactive | inactive | inactive |  |  |  | 
CCCCCCCCOCCCN | inactive | inactive | inactive | inactive |  |  |  | 
C/C=C(\C)C(=O)OCC/C=C\CC | inactive | inactive | inactive | inactive |  |  |  | 
CCCC(=O)OCCc1ccccc1 | inactive | inactive | inactive | inactive |  |  |  | 
NC[C@H]1O[C@H](O[C@H]2[C@H](O)[C@@H](O[C@H]3O[C@H](CO)[C@@H](O)[C@H](N)[C@H]3O)[C@H](N)C[C@@H]2N)[C@H](O)[C@@H](O)[C@@H]1O |  |  |  |  | -1.99% [at 10.5 µM] | 0.413% [at 10.5 µM] | 2.3% [at 10.5 µM] | -5.67% [at 10.5 µM]
Cc1cccc([N+](=O)[O-])c1C(=O)O | inactive | inactive | inactive | inactive |  |  |  | 
CC(C)CCCCCCOC(=O)CCCCC(=O)OCCCCCCC(C)C | inactive | inactive | inactive | inactive |  |  |  | 
CCNc1nc(NC(C)CC)nc(OC)n1 (stereo unspecified) | inactive | inactive | inactive | inactive |  |  |  | 
CC(=O)CCc1ccc(O)cc1 | inactive | inactive | inactive | inactive |  |  |  | 
O=CC(=O)c1ccccc1 | 2 µM (active) | 5.03 µM (active) | 0.283 µM (active) | 35.6 µM (active) |  |  |  | 
C[C@H]1O[C@@H](n2cc(F)c(=O)[nH]c2=O)[C@H](O)[C@@H]1O | inactive | inactive | inactive | inactive |  |  |  | 
CCOc1ccc(N)c([N+](=O)[O-])c1 | inactive | inactive | inactive | inactive |  |  |  | 
CCc1cccc(C)c1N(C(=O)C(=O)O)C(C)COC (stereo unspecified) | inactive | inactive | inactive | inactive |  |  |  | 
O=C(O)c1ccc2c(c1)nc(C(=O)NC1CCN(C3CC3)CC1)n2Cc1cc(-c2ccc(Cl)s2)on1 |  |  |  |  | -6.96% [at 23.6 µM] | 2.26% [at 23.6 µM] | -24.8% [at 23.8 µM] | 0.834% [at 23.6 µM]
